{"source": "PubChem BioAssay (NCATS)", "note": "Results filed as inconclusive are left out. Unmarked numbers belong to inactive results. Calls of active or inactive are those of the source. Calls follow the shape of the full dose curve."}
{"assay": "qHTS for inhibitors of Rabies Virus screened against the NCATS CANVASS Library (AID 1347402); also: 0% is about no effect", "conditions": "Rabies virus infection cell assay; series mostly up to 45.9 µM"}
{"smiles": "CC(=O)c1c(C)cc2c(c1O)C(=O)c1c(O)cc(O)cc1C2=O", "outcome": "inactive"}
{"smiles": "CC[C@H](O)CCCCC[C@@H]1NC(=O)[C@H]2CCCCN2C(=O)[C@H]([C@H](C)CC)NC(=O)[C@H](Cc2cn(OC)c3ccccc23)NC1=O", "outcome": "inactive"}
{"smiles": "CC1(C)[C@H](Br)CC[C@]23C[C@]4(C)C(=O)CC12C[C@H]34", "outcome": "inactive"}
{"smiles": "C[C@@H](CCC[C@]1(C)C(=O)C=C[C@]23C[C@H]4C[C@H](O[C@@]4(C)C2)C31)C(=O)N[C@@H](CO)C(=O)O", "note": "(stereo partly drawn)", "outcome": "inactive"}
{"smiles": "C/C=C/c1cc(OC)c2c(c1)[C@@H](C)[C@H](c1ccc(O)c(OC)c1)O2", "outcome": "inactive"}
{"smiles": "CCCc1c2c([nH]c(=O)c1C)C(=O)c1[nH]c(=O)c(C)c(CCC)c1C2=O", "outcome": "inactive"}
{"smiles": "Oc1ccc([C@H]2Oc3ccc(/C=C/c4cc(O)cc(O)c4)cc3C2c2cc(O)cc(O)c2)cc1", "note": "(stereo partly drawn)", "outcome": "inactive"}
{"smiles": "C[C@@]12CCC[C@@](C)(C(=O)O)[C@H]1C[C@@H](O)[C@]13C[C@H]4C[C@H](O[C@@]4(C)C1)[C@@H]23", "outcome": "inactive"}
{"smiles": "C/C(=C\\[C@H](C)C(=O)/C=C/CC1CC(=O)NC(=O)C1)[C@@H]1OC(=O)CCCC/C=C/[C@H](O)[C@@H](O)[C@@H]1C", "outcome": "inactive"}
{"smiles": "C/C=C/C1C=CC2CC(C)CC(C)C2C1C(=O)CC(=O)NC(CO)C/C=C/CCCCC", "note": "(stereo not drawn)", "outcome": "inactive"}
{"smiles": "C=CC(C)(C)C(=O)[C@@H](C)[C@@H]1CC[C@@](C)(C=C)O1", "outcome": "inactive"}
{"smiles": "C[C@@]12CCC[C@@](C)(C(=O)O)[C@H]1CC[C@@]13C[C@@H](CC[C@H]12)[C@](C)(O)C3", "outcome": "inactive"}
{"smiles": "C=C1[C@@]2(C)CC3C4(C)CCC(O)C(C)(C)C4CCC3(C)[C@]1(C(=O)OC)C(=O)C(C)(O)C2=O", "note": "(stereo partly drawn)", "outcome": "inactive"}
{"smiles": "O=C1OC(CCO)c2cccc(O)c21", "note": "(stereo not drawn)", "outcome": "inactive"}
{"smiles": "C[C@@H]1C(=O)[C@]23CC[C@H]1C[C@]21O[C@H]2C(C)(C)C=CC(=O)[C@@]23COC1=O", "outcome": "inactive"}
{"smiles": "C[C@@]1(CCC(=O)Nc2c(O)ccc(C(=O)O)c2O)C(=O)C=C[C@]23C[C@H]4C[C@H](O[C@@]4(C)C2)C31", "note": "(stereo partly drawn)", "outcome": "inactive"}
{"smiles": "O=c1cc(-c2ccc(O)cc2)oc2c([C@@H]3OC(CO)[C@H](O)[C@@H](O)[C@H]3O)c(O)cc(O)c12", "note": "(stereo partly drawn)", "outcome": "inactive"}
{"smiles": "CO[C@H]1/C=C/CC[C@@H](S[C@@H]2O[C@H](CO)[C@@H](O)[C@H](O)[C@H]2O)CC(=O)O[C@@H](/C(C)=C/[C@H](C)C(=O)CCCC2CC(=O)NC(=O)C2)[C@@H](C)[C@@H]1O", "activity change, negative = inhibition": "-23.8% [at 0.021 µM]"}
{"smiles": "COc1cc2ccc(=O)oc2c(O)c1O[C@@H]1O[C@H](CO)[C@@H](O)[C@H](O)[C@H]1O", "outcome": "inactive"}
{"smiles": "C/C(=C\\[C@@H](C)CC/C=C/CC/C=C/C(=O)O)[C@@H](O)[C@H](C)C(=O)CCCC1CC(=O)NC(=O)C1", "outcome": "inactive"}
{"smiles": "COc1cc2c(c(O)c1O)C(=O)c1c(coc1C)C2=O", "outcome": "inactive"}
{"smiles": "COc1ccc([C@@H]2c3cc(OC)c(OC)cc3C(=O)C(C)C2C)cc1OC", "note": "(stereo partly drawn)", "outcome": "inactive"}
{"smiles": "CC12C[C@]3(O)O[C@@H](O1)[C@]1(COC(=O)c4ccccc4)[C@@H]3CC21OC1OC(CO)C(O)C(O)C1O", "note": "(stereo partly drawn)", "outcome": "inactive"}
{"smiles": "COc1cc(/C=C/C(=O)O)ccc1O", "outcome": "inactive"}
{"smiles": "C/C(=C\\CC/C(C)=C/CC[C@]1(C)CCc2cc(O)cc(C)c2O1)CC/C=C(\\C)C(=O)O", "outcome": "inactive"}
{"smiles": "CC[C@@H](c1cc(OC)c(OC)cc1OC)[C@H](C)[C@@H](/C(C)=C/c1cc(OC)c(OC)cc1OC)c1cc(OC)c(OC)cc1OC", "outcome": "inactive"}
{"smiles": "CO[C@H]1[C@@H](OC(=O)/C(C)=C\\[C@@H]2O[C@@H]2[C@H]2O[C@H]2C)[C@H](O)[C@H](OCC23C[C@@H]4[C@H](C)CC[C@H]4C4(C=O)CC2C=C(C(C)C)C34C(=O)O)O[C@@H]1C", "note": "(stereo partly drawn)", "outcome": "inactive"}
{"smiles": "COC(=O)[C@]1([C@H]2CCC(=O)O2)CC(=O)c2c(O)cc(C)cc2O1", "outcome": "inactive"}
{"smiles": "C[C@@H]1C(=O)[C@]23CC[C@H]1C[C@]21O[C@H]2C(C)(C)C=CC(=O)[C@]23COC1=O", "outcome": "inactive"}
{"smiles": "CC(CCC[C@]1(C)C(=O)C=C[C@@]23C[C@]4(C)O[C@@H](C[C@@H]4[C@H]2O)C31)C(=O)O", "note": "(stereo partly drawn)", "outcome": "inactive"}
{"smiles": "C[C@]12CC[C@]3(C1)[C@H](CC2=O)CC(OC(=O)c1ccccc1)[C@H]1[C@@](CO)(C(=O)O)CCC[C@@]13C", "note": "(stereo partly drawn)", "outcome": "inactive"}
{"smiles": "CC(C)=CCC[C@]1(C)[C@H]2CC(=O)[C@@]3(CO3)[C@@H]1C2", "outcome": "inactive"}
{"smiles": "C[C@@H]1O[C@@H](O[C@@H]2[C@@H](O)[C@H](O[C@@H]3[C@@H](O)[C@@H](O)C(O[C@H]4[C@H](OC(=O)[C@]56CCC(C)(C)C[C@H]5C5=CCC7[C@@]8(C)C[C@H](O)[C@H](O[C@@H]9C[C@H](CO)[C@@H](O)[C@H](O)[C@H]9O)[C@@](C)(CO)C8[C@H](O)C[C@@]7(C)[C@]5(C)CC6)OC[C@H](O)[C@@H]4O)O[C@H]3C)OC[C@H]2O)[C@H](O)[C@H](O)[C@H]1O", "note": "(stereo partly drawn)", "outcome": "inactive"}
